Laboratory results reported in the supplement of paper PMC4840960.
± gives the standard deviation of the averaged measurements.

tested on: E18 rat cortical neuron-glia co-culture; test: fiber score / MBP score (myelination specific beyond OL differentiation) (ratio); higher = more myelination-specific MBP alignment; conditions: 1 µM; treatment time: 8 days (DIV5-DIV13)
Outline: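 Primary E18 rat cortical co-cultures (papain-dissociated, 20,000 cells/well on poly-d-lysine/laminin 96-well plates) received library compounds at 1 or 5 µM in myelination medium from DIV5 to DIV13. Cells were fixed in 4 % paraformaldehyde and immunostained for MBP and Olig2 with DAPI, and four 10X fields per well in duplicate wells were analysed. The read-out is fiber score (continuous MBP fiber length per Olig2+ nucleus) divided by MBP score (thresholded MBP area × intensity per Olig2+ nucleus).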

| Structure (SMILES) | fiber score / MBP score |
| --- | --- |
| COc1ccc(C(=O)NCc2ccc(OCCN(C)C)cc2)cc1OC [Itopride] | 0.63 |
| C#C[C@]1(O)CC[C@H]2[C@@H]3CCC4=CC(=O)CC[C@@H]4[C@H]3CC[C@@]21CC [Levonorgestrel] | 0.998 |
| CNCCCCOc1ccccc1Cc1ccccc1 [Bifemelane] | 0.512 |
| Cc1onc(-c2ccccc2)c1-c1ccc(S(N)(=O)=O)cc1 [Valdecoxib] | 0.873 |
| CC(Cc1ccccc1)(NC(=O)CN)c1ccccc1 (stereo not drawn) [Remacemide] | 0.793 |
| CO/N=C(\C(=O)N[C@@H]1C(=O)N2C(C(=O)O)=C(COC(C)=O)CS[C@H]12)c1csc(N)n1 [Cefotaxime] | 0.651 |
| CC(C(=O)O)c1ccc(-c2ccccc2)c(F)c1 (stereo not drawn) [Flurbiprofen] | 0.667 ± 0.24 |
| CCn1cc(C(=O)O)c(=O)c2ccc(C)nc21 [Nalidixic Acid] | 0.966 |
| COc1ccc([C@@H]2Sc3ccccc3N(CCN(C)C)C(=O)[C@@H]2OC(C)=O)cc1 [Diltiazem] | 0.782 |
| Cc1cccc(C)c1OCC(C)N (stereo not drawn) [Mexiletine] | 0.887 |
| COc1ccc(-c2oc3c(CC=C(C)C)c(O[C@@H]4O[C@H](CO)[C@@H](O)[C@H](O)[C@H]4O)cc(O)c3c(=O)c2O[C@@H]2O[C@@H](C)[C@H](O)[C@@H](O)[C@H]2O)cc1 [Icariin] | 0.673 |
| CC(=O)/N=c1/sc(S(N)(=O)=O)nn1C [Methazolamide] | 0.875 |
| C[C@H](CCC(=O)O)[C@H]1CC[C@H]2[C@@H]3C(=O)C[C@@H]4CC(=O)CC[C@]4(C)[C@H]3CC(=O)[C@]12C [Dehydrocholic Acid] | 0.477 |
